About 5,100 (32%) of roughly 16,000 compounds were called active. Not shown: some 25% with an inconclusive outcome. Calls come from the whole dose curve; as a rule, active = well fitted curve in the direction sought with a large enough effect; inconclusive = small, poorly fitted or top-dose-only effect, or effect the other way; inactive = no such curve, though single readings can be large or run the other way. The list shows a part of the results. Square brackets hold non-standard residues; d marks the D form. Peptide text beside a SMILES is read from it. * marks the point of attachment. Cbz = O=C(OCc1ccccc1)*
% is set by controls: 0 for no effect and ±100 for the full control effect.

This test deals with Cytochrome P450 3A4 (Homo sapiens) (UniProt P08684). Description: Cytochrome panel assay with activity outcomes. The following applies: recombinant CYP, pro-luciferin dealkylation, luminescence, p450-cyp3a4; series mostly up to 57.1 µM; activity, negative = inhibition: at the top concentration.
Sequence of Cytochrome P450 3A4 (Homo sapiens) (P08684 whole entry, looked up): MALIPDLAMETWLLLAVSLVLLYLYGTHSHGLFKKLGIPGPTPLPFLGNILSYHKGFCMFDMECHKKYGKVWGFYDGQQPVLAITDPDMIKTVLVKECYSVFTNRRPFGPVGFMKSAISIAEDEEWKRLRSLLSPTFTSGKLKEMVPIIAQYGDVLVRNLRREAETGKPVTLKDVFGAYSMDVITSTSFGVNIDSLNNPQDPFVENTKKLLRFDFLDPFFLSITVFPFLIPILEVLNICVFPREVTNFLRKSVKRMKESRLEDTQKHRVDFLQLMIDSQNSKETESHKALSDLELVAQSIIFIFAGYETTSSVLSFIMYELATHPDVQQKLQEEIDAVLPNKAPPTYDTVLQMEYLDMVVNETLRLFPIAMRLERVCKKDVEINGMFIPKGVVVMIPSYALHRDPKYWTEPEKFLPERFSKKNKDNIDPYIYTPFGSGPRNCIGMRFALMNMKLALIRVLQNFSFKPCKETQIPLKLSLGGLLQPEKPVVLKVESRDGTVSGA
In the case of `Cc1c2cnccc2c(C)c2c1c1ccccc1n2CCOC(=O)c1ccccc1`, the AC50 (usually the concentration giving half of the maximal activity seen) is 0.631 µM (active).
Regarding `COc1cccc(OC)c1OCCCN1CCOCC1`, the “activity, negative = inhibition” value is -7.58% (inactive).
For `O=C(O)/C(=C/c1c(C(=O)O)[nH]c2cc(Cl)cc(Cl)c12)c1ccccc1`, the “activity, negative = inhibition” value was -1.29% (inactive).
For `COc1ccc2[nH]cc(CCNc3ncncc3-c3ccccc3C(F)(F)F)c2c1`, the AC50 was 0.251 µM (active).
As for `N#C/C(=C\c1ccc(N2CCCC2)c([N+](=O)[O-])c1)c1nc2ccccc2[nH]1`, the AC50 is 1.58 µM (active).
On to `CC(C)[C@H](NC(=O)OCc1ccccc1)C(=O)N[C@H](C=O)Cc1ccccc1` (Cbz-Val-Phe-aldehyde), for which the AC50 was 6.31 µM (active).
Take `Cc1nc2cnc(Oc3cccc(Cl)c3)nc2n(CCc2ccccc2)c1=O`: the “activity, negative = inhibition” value is -22.7% (inactive).
With `CN(CCc1ccccn1)c1ccc2c(c1)Cc1ccccc1-2`, the AC50 is 2.51 µM (active).
As to `Cc1cccc(NC(=O)CCCN2C(=O)c3cccc4cccc(c34)C2=O)c1`, the AC50 was 2.24 µM (active).
For `CC(NC(=O)Cn1cnc([N+](=O)[O-])n1)c1ccccc1` (stereo not drawn), the “activity, negative = inhibition” value was 0.0886% (inactive).
Regarding `COc1ccc(C(=O)N2CCC3(CCCN(C)C3)CC2)cc1`, the AC50 entry was “inactive”.
For `COc1cc2c(CCNC(C)=O)c[nH]c2cc1Cl`, the AC50 was 15.8 µM (active).
Same read-out and setting: as for `C=CCNc1nc(SCC=C)nc2ccsc12`, the figure is 12.6 µM (active).
In the case of `Cc1ccc(/C=N/n2c(COc3ccccc3)n[nH]c2=S)s1`, the AC50 entry was “inactive”.
As for `CCN(CC(=O)O)CC(=O)O`, the “activity, negative = inhibition” value is 0.0109% [at 11.4 µM] (inactive).
With `CSCC[C@H](C=O)NC(=O)[C@H](CC(C)C)NC(=O)[C@H](CC(C)C)NC(C)=O` (Ac-Leu-Leu-[dM]-aldehyde), the “activity, negative = inhibition” value is -15.9% (inactive).
Take `Cc1ccccc1-c1ccc2ncnc(-n3ccnc3)c2c1`: the AC50 is 0.501 µM (active).
Still for that read-out and setting: under `CS(=O)(=O)N(Cc1cc2ccccc2[nH]c1=O)C1CCCCC1` stands 2.24 µM (active); under `COc1cccc(-c2ccc3ncnc(NCc4cccnc4)c3c2)c1`, 1 µM (active).
Turning to `O=C(O)c1ccc2c(c1)C(=O)N(C(Cc1ccc(O)cc1)C(=O)O)C2=O` (stereo not drawn), the “activity, negative = inhibition” value was 5.23% (inactive).
`CC1(C)CCC=[N+]1[O-]`: the “activity, negative = inhibition” value is 16.1% (inactive).
As for `C/C(CCC(=O)OC[C@@H]1O[C@H](C#Cc2ccccc2)C=C[C@@H]1Oc1ccc(C)cc1)=N/OC[C@@H](O)COCc1ccco1`, the AC50 was 3.16 µM (active).
For `CC1=NN(c2ccccc2)C(=O)[C@@H]1N=Nc1ccc(S(N)(=O)=O)cc1`, the activity, negative = inhibition is -5.5% [at 11.4 µM] (inactive).
Take `CC(=O)OC[C@@H]1O[C@H](CCO/N=C\[C@@H](C)[C@H](OCc2ccccc2)C(C)C)C=C[C@@H]1OC(C)=O`: the activity, negative = inhibition was -26.2% [at 11.4 µM] (inactive).
As for `N=C1CCC[C@@H]1C(=S)SCCC(N)=O`, the activity, negative = inhibition was -30.7% [at 11.4 µM] (inactive).
`Nc1c(S(N)(=O)=O)cc(S(N)(=O)=O)cc1S(N)(=O)=O`: the “activity, negative = inhibition” value is -3.99% [at 11.4 µM] (inactive).
As for `CC(=O)/C(=N\N=C(N)N)c1ccccc1`, the “activity, negative = inhibition” value was -6.08% [at 11.4 µM] (inactive).
In the case of `O=C(O)CSc1ncnc2sc3c(c12)CCC3`, the “activity, negative = inhibition” value was -26% (inactive).
As to `O=C(O)C[C@H](S)C(=O)O`, the activity, negative = inhibition is -4.75% [at 11.4 µM] (inactive).
On to `CCOC(=O)c1sc2nc3c(cc2c1N)COC(C(C)C)C3` (stereo not drawn), for which the “activity, negative = inhibition” value was 10.5% (inactive).
Still for that read-out and setting: as for `CS(=O)(=O)N1CCC[C@@]2(CCN(C(=O)Nc3ccccc3)C2)C1`, the figure is -21.2% (inactive).
In the case of `c1ccc(C2CCC(N3CCC(N4CCCCC4)CC3)CC2)cc1` (stereo not drawn), the activity, negative = inhibition is -4.19% [at 2.29 µM] (inactive).
Regarding `COc1ccc(-n2c(=O)c(C)nc3cnc(Nc4ccccc4)nc32)cc1`, the AC50 was 12.6 µM (active).
Regarding `N=C(N)c1ccc(N=Nc2c(O)ccc3c2[nH]c2ccccc23)cc1`, the activity, negative = inhibition is -6.87% [at 11.4 µM] (inactive).
As for `Cn1cccc1C(=O)N1CCC2(CCCN(c3cccc(-c4ccccc4)c3)C2)CC1`, the AC50 is 10 µM (active).
Still for that read-out and setting: under `C=C(CC1([C@@H](NP(=O)(c2ccccc2)c2ccccc2)[C@H]2C[C@@H]2CCCC)CC1)c1ccccc1` stands 1.58 µM (active).
Turning to `Cn1c([N+](=O)[O-])cnc1COC(N)=O`, the activity, negative = inhibition was -5.99% [at 25.6 µM] (inactive).
Regarding `COc1ccc(C(=O)Nc2cc(C(C)=O)c(/C=C/N(C)C)oc2=O)cc1`, the “activity, negative = inhibition” value is -28.9% (inactive).
Regarding `CC1CCCN(CC(O)COCC2COc3ccccc3O2)C1` (stereo not drawn), the “activity, negative = inhibition” value is -2.38% (inactive).
On to `NC(=O)C[C@H](N)C(N)=O`, for which the activity, negative = inhibition is 2.14% [at 11.4 µM] (inactive).
In the case of `COc1cc2nc3c(c([Si](C)(C)C(C)(C)C)c2cc1OC)Cn1c-3cccc1=O`, the AC50 is 3.98 µM (active).
Turning to `N/N=C1/c2ccccc2N[C@H]1OC(=O)Nc1ccccc1`, the activity, negative = inhibition is -29.3% [at 11.4 µM] (inactive).
Same read-out and setting: under `CC1(C)CO[C@H](CC(=O)O)CN1` stands -11.5% (inactive).
Consider `N#C/C(=C(\O)C(=O)O)c1ccc(-c2cccc3ccccc23)cc1`, for which the activity, negative = inhibition was -22% [at 11.4 µM] (inactive).
For the compound `C=CCNC(=O)c1ccc(Cn2c(=S)[nH]c3cc4c(cc3c2=O)OCO4)cc1`, the concentration at half-maximal activity (AC50) was 7.94 µM (active).
Regarding `CN(C)c1ncc2nc(CCc3ccccc3)c(=O)n(CCc3ccccc3)c2n1`, the half-maximal activity concentration (AC50) is 6.31 µM (active).
The same measure, in the same setting: under `CN1CCN(c2ncncc2-c2ccoc2)CC1` stands 7.94 µM (active); under `O=C(c1ccncc1)N1CCC2(CCCN(Cc3ccccc3)C2)CC1`, 10 µM (active).
On to `COc1ccccc1NC(=S)NC(=O)c1ccc(-c2ccc(Cl)cc2)o1`, for which the activity, negative = inhibition is -7.71% [at 2.29 µM] (inactive).
For `Clc1ccc(CN2CCCN(Cc3ccc(Cl)cc3)C2c2cc3ccccc3c3ccccc23)cc1`, the activity, negative = inhibition is -6.95% [at 11.4 µM] (inactive).
For `CN(C)C(=O)c1ccc(-c2nc(NCc3cccnc3)c3ccccc3n2)cc1`, the concentration at half-maximal activity (AC50) was 12.6 µM (active).
In the case of `O=C(c1cccc(F)c1)N1CCC[C@@]2(CCN(c3cccc(-c4ccccc4)c3)C2)C1`, the half-maximal activity concentration (AC50) was 7.94 µM (active).
Turning to `COC(=O)N[C@H](c1ccccc1)[C@@]1(C)C[C@@H]1[C@@H](C)C(=O)Nc1ccc2ccccc2c1`, the AC50 is 0.2 µM (active).
As to `[O-][N+](CCO)(CCO)c1ncnc2nc[nH]c12`, the activity, negative = inhibition was -0.379% [at 11.4 µM] (inactive).
As for `COc1ccccc1CNc1ccnc(-c2c(C)noc2C)n1`, the AC50 is 5.01 µM (active).
On to `CCCNC(=O)N1CCC(C(=O)c2ccc(F)cc2)CC1`, for which the activity, negative = inhibition was -0.769% [at 2.29 µM] (inactive).
For the compound `CC(=O)Nc1ccc(Nc2ncc([N+](=O)[O-])c(Nc3ccc(NC(C)=O)cc3)n2)cc1`, the AC50 was 6.31 µM (active).
Turning to `C[C@]12CC[C@H]3c4ccc(O)cc4CC[C@@H]3[C@H]1C/C(=N/O)[C@H]2O`, the activity, negative = inhibition is -4.59% [at 11.4 µM] (inactive).

The values above are taken from PubChem BioAssay AID1851 (National Center for Advancing Translational Sciences (NCATS), 2009).
